# High-throughput results from PubChem.
# Compounds with a hit are over-represented: about 7.9% of the library has one in this group of screens.
# HCV inh: blocks hepatitis C virus; Huh7.5.1 HCVcc-Cre infection, luciferase reporter, 44 h; Potency, µM (top dose mostly 41.8 µM), for the others: at the top dose activity change, negative = inhibition, usual class: inhibitors; actives 3.4% (n = 340,000); AID 651820; active means well fitted inhibition curve with a large enough effect; inconclusive means small, poorly fitted or top-dose-only effect, or another doubt; inactive means no such curve, though single readings can be large or run the other way; further: potency means the concentration at half of the fitted maximal effect
#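 Cells seeded at 1,000/well and cultured 4 h, then compounds added followed by HCVcc-Cre virus (~0.5 moi). After 44 h further culture, luciferase substrate was added, plates held 15 min at room temperature, and luminescence read for 15 sec.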
# HCMV antiviral: inhibitors of human cytomegalovirus | HFF cells, HCMV-luciferase reporter, 72 h; hits give low values | activity change, negative = inhibition, % at 57.5 µM | actives 4.5% (n = 410,000) | AID 1259415; in the data active means activity change below about -60%; inconclusive means no clear call, values can overlap the other calls; inactive means above about -39%
#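 Two-dose cell screen: HFF monolayers treated with compounds and infected with luciferase-expressing HCMV at 1 PFU/cell, 72 h at 37C, then lysed for luciferase measurement.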
# Lassa entry inh: Lassa virus entry inhibition; Lassa virus pseudotype entry inhibition, cell reporter; Potency, µM (top dose mostly 37.9 µM), for the others: at the highest dose activity change, negative = inhibition, hits mostly inhibitors; actives 1.2% (n = 300,000); calls by dose curve; tested in HEK293 cells; further: potency means the concentration at half of the fitted maximal effect; nearly all actives have a fitted effect of over 50% in size
# FMDV inh: antivirals against foot and mouth disease virus; actives 1.2% (n = 410,000); FMDV antiviral cell-based qHTS; AID 1159524; Potency, µM (titrated, usually from 57.9 µM), without a hit: at the top dose activity change, negative = inhibition, actives largely listed as inhibitors; calls by dose curve; tested in HEK293T cells; further: read-out not given here; potency means the concentration at half of the fitted maximal effect; nearly all actives have a fitted effect of over 45% in size
# MARV entry inh: inhibitors of Marburg virus binding or cell entry; Marburg virus pseudotyped entry inhibition, cell reporter; Potency, µM (doses to about 37.8 µM), without a hit: at the highest dose activity change, negative = inhibition, most hits filed as inhibitors; actives 1.8% (n = 300,000); calls by dose curve; tested in HEK293 cells; further: potency means the concentration at half of the fitted maximal effect
# * hit, by the source's call; u = inconclusive; x = not tested or not shown; + = active, no number; [ ] = remark or other dose. On the % scale 0 is the no-effect control and ±100 the full control effect.
SMILES,HCV inh,HCMV antiviral,Lassa entry inh,FMDV inh,MARV entry inh
Cc1ccc(O)c(-c2cc(C(=O)Nc3ccc(S(=O)(=O)N4CC(C)OC(C)C4)cc3)[nH]n2)c1 (stereo not given),11µM*,-14,u,u,u
CNc1ccc2oc(C[C@H]3O[C@]4(CC[C@H]3C)O[C@H]([C@H](C)C(=O)c3ccc[nH]3)[C@H](C)C[C@H]4C)nc2c1C(=O)O,x,x,x,-12%,0.71µM*
CC(=O)c1c(C)[nH]c(C(=O)CSc2nnc(-c3ccccc3)o2)c1C,8.9µM*,-20,u,u,u
O=[N+]([O-])c1nn(-c2ccccc2)n(O)c1=NC1CCN(Cc2ccccc2)CC1,2µM*,u,u,-18%,u
Cc1cccc(OCc2nnc(SCC(=O)N3CCN(c4ccccc4)CC3)o2)c1C,-4%,-14,-18%,u,-29%
CCc1ccccc1-n1c(C)nc2cc(C(=O)NCCc3ccc(Cl)cc3)ccc21,x,-16,12%[46.1 µM],-18%,x
C=C(CO[C@@H]1C=C[C@@H](c2ccccc2)O[C@@H]1COC)c1ccccc1,x,x,x,x,-4%[14.2 µM]
CCOC(CNC(=O)CN1C(=O)COc2ccc(S(=O)(=O)N3CCOCC3)cc21)OCC,14%,+,x,0%,x
Cc1cccc(NC(=O)c2sc3nc4c(cc3c2N)CCCCCC4)c1C,x,-82*,-28%[46.1 µM],-25%,u
O=C(COC(=O)c1cc([N+](=O)[O-])ccc1NCCO)Nc1ccc2c(c1)OCO2,11µM*,-9,-28%,u,u
CCC(C)(C)c1ccc(OCCCC[n+]2cccc(C)c2C)c(C(C)(C)CC)c1,18µM*,-97*,x,u,x
O=[N+]([O-])c1ccc2c(c1)c1ccccc1n2CCO,-35%,-11,3%,-13%,-18%[14.2 µM]
CCCCNC(=O)c1cc2n(n1)[C@@H](C(F)(F)F)C[C@H](c1ccccc1)N2,x,x,x,x,-19%
Cc1ccc(NC(=O)c2ccc(NCCc3ccccc3)c([N+](=O)[O-])c2)cc1F,u,18,u,-22%,-2%
COc1cc(CCNC(=O)c2ccc3c(c2)c(C)c(C)n3Cc2cccc(C)c2)cc(OC)c1OC,x,-36,-12%[46.1 µM],u,x
CCc1ccc(NC(=O)CN2CCCN(Cc3cccc(Cl)c3)S2(=O)=O)cc1,x,+,u,-12%,x
Cc1ccc(CC(=O)Nc2nccs2)cc1C,10%,-94*,1%,25%,8%
Cc1ccc(C(C)C)c(OCCCn2c(=O)oc3ccccc32)c1,x,-12,25%[46.1 µM],-21%,-24%[46.1 µM]
NS(=O)(=O)c1ccc(N=Cc2c(O)n(-c3ccccc3)c(=O)[nH]c2=O)cc1,15%,-15,10%,-7%,5%[46.1 µM]
C[C@@H]1O[C@@H](O[C@H]2C[C@@H](O)[C@]3(CO)[C@@H]4C(CC[C@]3(O)C2)[C@@]2(O)CC[C@H]([C@@H]3COC(=O)C3)[C@@]2(C)C[C@H]4O)[C@H](O)[C@H](O)[C@H]1O (stereo not given in full),x,x,2.3µM*,x,0.82µM*
COc1ccc([N+](=O)[O-])cc1NC(=O)c1ccc(C)o1,u,-103*,19%,-13%,15%
CCCCCC(=O)NC(=S)Nc1ccc(N2CCCCC2)c(Cl)c1,19%,24,-22%,-7%,u
COc1ccccc1N1CCN(C(=O)Cn2ncc3ccsc3c2=O)CC1,x,0,4%[46.1 µM],-17%,13%[46.1 µM]
Nc1c(C(=O)Nc2cccc(C(=O)O)c2)sc2nc3c(cc12)CCCC3,4%,95,3.2µM*,6.3µM*,u
COc1cccc(OC)c1CN1CCC2(CCC(CNC(=O)c3ccccc3)O2)CC1 (stereo not given),x,x,x,-11%,x
SMILES,HCV inh,HCMV antiviral,Lassa entry inh,FMDV inh,MARV entry inh
O=C(CSc1nncc2ccccc12)N1CCCCC1,-6%,-64*,16%[46.1 µM],-6%,1%[46.1 µM]
CCOC(=O)N1CCC(N2CCCC(C(=O)c3cc(F)ccc3OC)C2)CC1 (stereo not given),-4%,u,7%[46.1 µM],-8%,u
CCc1nc(SCC(=O)N2CCCC2)c2ccccc2n1,u,u,-5%,x,11%
CCOc1ccc(C(=O)N/N=C/c2ccc(-c3ccc(S(=O)(=O)Nc4ncccn4)cc3)o2)cc1,u,2,-10%,14%,10%
O=C(Nc1ccccc1)N1CCN(c2nc(-c3ccccc3)ns2)CC1,1.8µM*,u,5%,u,3%
CC(C)Cn1c(N)c(C(=O)COC(=O)c2cnc(Cl)c(Cl)c2)c(=O)n(C)c1=O,16µM*,13,x,-34%,x
CCOc1ccc(CNC(=O)c2cc3oc4ccccc4c3n2C)cc1,-14%,-83*,u,5%,4µM*
COc1cccc(CNc2ccc(N3CCCCC3)cc2)c1OC,-12%,u,u,23%,u
CCCc1[nH]nc2c1[C@@H](c1cccc(OC)c1)C(C#N)=C(N)O2,x,x,x,x,4%
CC[C@H]1CN2CCc3cc(OC)c(OC)cc3C2C[C@@H]1C[C@H]1NCCc2cc(OC)c(OC)cc21 (stereo not given in full),0.32µM*,-97*,x,-20%,x
CC1=C(c2ccc(C(C)C)cc2)S(=O)(=O)N=C1N1CCC(C(=O)NCc2ccc(C)o2)CC1,x,16,1%[46.1 µM],-20%,x
CN(Cc1ccc(Cl)c(Cl)c1)C(=O)c1cccc(S(=O)(=O)N2CCN(Cc3ccccc3)CC2)c1,10µM*,0,x,-21%,x
COC(=O)c1ccc(N2C(c3ccsc3)=Cc3cc4c(cc3C2CC(=O)c2ccco2)OCO4)cc1 (stereo not given),x,-69*,x,5%,x
CCCSc1ncc(Cl)c(C(=O)N(Cc2ccc(N(C)C)cc2)C2CCS(=O)(=O)C2)n1 (stereo not given),x,u,-27%[46.1 µM],-9%,4%[46.1 µM]
O=S(=O)(c1ccccc1)c1nc(-c2ccc(Cl)cc2Cl)oc1N1CCCCCC1,x,6,29%[46.1 µM],7%,-18%[46.1 µM]
CC(C)[C@@H](OCc1ccccc1)[C@H](C)C=NO[C@H](C)c1cn([C@@H]2COC[C@@H]2O)nn1,x,x,x,x,-6%[14.2 µM]
O=S(=O)(c1ccc(S(=O)(=O)N(Cc2ccc(F)cc2)C2CCCC2)cc1)N1CCCC1,17%,-38,-17%,-30%,10µM*
CC(=O)c1ccc(NC(=O)CN(C)S(=O)(=O)c2cnc[nH]2)cc1,x,-4,16%[46.1 µM],3%,19%[46.1 µM]
CCC(C(=O)Nc1cc(C)ccc1OC)n1nnc(C(=O)OC)c1C(=O)OC (stereo not given),x,7,26%[46.1 µM],-8%,3%[46.1 µM]
CCc1cccc(-n2nnc(-c3nc(-c4ccccc4Cl)no3)c2N)c1,x,u,4%[46.1 µM],6%,x
Cn1c(=O)c2c(ncn2CC(=O)OCC(=O)NCc2ccc(F)cc2)n(C)c1=O,x,-65*,x,-11%,x
CC(=O)Nc1sc(N/N=C/c2ccccc2F)nc1-c1ccc(C)cc1,13µM*,-1,x,74%,-9%
COC(=O)c1cc(S(=O)(=O)NCc2ccccc2Cl)c[nH]1,9%,x,x,34%,x
COc1ccc(C)cc1N1C(=N)/C(=C2/Nc3ccccc3S2)C(c2ccccc2)C1=O (stereo not given),13%,114,-1%,25µM*,u
CC(=O)c1c(C)[nH]c(C(=O)OCc2ccc([N+](=O)[O-])cc2)c1C,5.6µM*,-15,2%[46.1 µM],8%,-4%[46.1 µM]
O=C(Cc1n[nH]c(=O)c2ccccc12)OCC(=O)c1ccccc1Cl,24%,21,24%,-7%,-5%
O=C1Nc2c(c(=O)[nH]c(=O)n2-c2ccc(Cl)cc2)C1(NS(=O)(=O)c1ccccc1)C(F)(F)F (stereo not given),x,1,7%[46.1 µM],11%,-6%[46.1 µM]
CCc1cccc2c(-c3ccccc3)nc(SCC(=O)Nc3ccc(OC)cc3)nc12,x,3,9%[46.1 µM],-4%,-16%[46.1 µM]
